The values below come from the supplement of paper PMC10981050.

Where a name gives a salt, the structure may show the parent alone.

One experiment deals with MARIMO. Put plainly: cell viability relative to vehicle control; higher = less cytotoxic. Particulars: 10 µM; SRSF2 genotype: SRSF2 wt/wt. The procedure, abridged: (§1)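 After removal of identity-inconsistent compounds, the Selleck bioactive, kinase and epigenetic probe libraries were screened on CRISPR-edited mutant clones and isogenic wild-type clones of four leukaemia lines. Plates were 384-well, each well holding 2000 cells in 50 µL medium and receiving a single 10 µM acoustically dispensed dose. CellTiter-Glo luminescence was read 48 h later, after the supernatant was taken off. Genedata Screener was used to express viability as percent of the on-plate vehicle control.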
Broadly, the cell viability is a read-out of living cells in per cent, often relative to untreated cells. With `COC(=O)C1=C(C)NC(C)=C(C(=O)OCCN2CCN(C(c3ccccc3)c3ccccc3)CC2)C1c1cccc([N+](=O)[O-])c1` (stereo unspecified) [Manidipine dihydrochloride (CV-4093)], the cell viability was determined as 68.6%. On to `O=S(=O)(O)c1cc(O)ccc1O` [Calcium Dobesilate], for which the cell viability came to 110%. Still for that read-out and setting: for `CC(=O)OCC(=O)[C@@]1(O)[C@H](C)C[C@H]2[C@@H]3CCC4=CC(=O)C=C[C@]4(C)[C@@]3(F)[C@@H](O)C[C@@]21C` [Dexamethasone acetate] the value was 104%; for `O=C([O-])c1ccccc1O.[Na+]` [Sodium salicylate], 97%. Regarding `C=C1C(=O)O[C@@H]2C[C@@]3(C)CCCC(=C)[C@@H]3C[C@H]12` [Isoalantolactone], the cell viability was found to be 25.4%. Consider `c1ccc(Cn2c(-c3ccc(OCC(C4CCNCC4)n4c(-c5ccccc5)nc5ccccc54)cc3)nc3ccccc32)cc1` (stereo unspecified) [Deltarasin], for which the cell viability amounted to 0.33%. Still for that read-out and setting: as for `O=C(Nc1ccccc1-c1cn2c(CN3CCNCC3)csc2n1)c1cnc2ccccc2n1`, the figure is 0.26%.

Another experiment relates to MOLM14. Described as above. The following applies: 10 µM; SRSF2 genotype: SRSF2 P95H/wt. The method, boiled down:
as §1
On to `OCC1OC(OC2OC(CO)C(O)C(O)C2O)C(O)C(O)C1O` [D-(+)-Trehalose Anhydrous], for which the cell viability was found to be 107%. Still for that read-out and setting: as for `CCCCCCCCCCCCCCCCCC[N+](C)(C)C` [Trimethyloctadecylammonium bromide], the figure is 0.73%; as for `CC(C)c1cc(-c2ccc(F)c3ccccc23)nc(N)n1`, 93.1%. Same read-out and setting: for `Cc1nc2n(c(=O)c1CCN1CCC(c3noc4cc(F)ccc34)CC1)CCCC2` [Risperidone (Risperdal)] the value was 100%.

Take `Cc1[nH]c2ccccc2c1C1=C(NCCc2ccc(F)cc2)C(=O)N(C)C1=O`: the cell viability turned out to be 99.4%.

On to `Cc1nc(N)sc1-c1ccnc(Nc2ccc(N3CCOCC3)cc2)n1`, for which the cell viability worked out at 5.52%. On the same count and under the same terms, for `CN(C)CCC(c1ccc(Br)cc1)c1ccccn1` (stereo unspecified) [Brompheniramine hydrogen maleate] the value was 101%. Same read-out and setting: for `C[S+](CC[C@H](N)C(=O)[O-])C[C@H]1O[C@@H](n2cnc3c(N)ncnc32)[C@H](O)[C@@H]1O` (stereo partly specified) [Ademetionine disulfate tosylate] the value was 112%; for `CNCc1cc(-c2ccccc2F)n(S(=O)(=O)c2cccnc2)c1` [Vonoprazan Fumarate (TAK-438)], 93%. On to `C=CC(=O)N1CC[C@@H](Oc2nc(Nc3ccc(N4CCC(N5CCN(C)CC5)CC4)cc3)c(C(N)=O)nc2CC)C1` [ASP8273 (Naquotinib)], for which the cell viability amounted to 8.47%. The same measure, in the same setting: as for `CC(=O)NC[C@H]1CN(c2ccc(N3CCOCC3)c(F)c2)C(=O)O1` [Linezolid (Zyvox)], the figure is 88.3%; as for `CC(C)=CCC[C@](C)(O[C@@H]1O[C@H](CO)[C@@H](O)[C@H](O)[C@H]1O)[C@H]1CC[C@]2(C)[C@@H]1[C@H](O)C[C@@H]1[C@@]3(C)CC[C@H](O)C(C)(C)[C@@H]3[C@@H](O[C@@H]3O[C@H](CO)[C@@H](O)[C@H](O)[C@H]3O[C@@H]3OC[C@@H](O)[C@H](O)[C@H]3O)C[C@]12C` [Notoginsenoside R1], 106%.

As to `CC#CC(=O)Nc1ccc2ncnc(Nc3cccc(Br)c3)c2c1`, the cell viability turned out to be 0.84%. On the same count and under the same terms, for `Cc1cccc(C#Cc2ccccc2)n1` the value was 111%; for `CO/N=C(\C(=O)N[C@@H]1C(=O)N2C(C(=O)O)=C(CSc3nnnn3C)CS[C@H]12)c1csc(N)n1` [Cefmenoxime hydrochloride], 99.7%.

On to `CC1(C)CC(=O)c2c(C(F)(F)F)nn(-c3ccc(C(N)=O)c(N[C@H]4CC[C@H](O)CC4)c3)c2C1`, for which the cell viability was determined as 3.24%.

`CC1(C)C=Cc2c(ccc3c2OC[C@@H](c2ccc(O)cc2O)C3)O1` [Glabridin]: the cell viability was 87.2%.

Consider `COc1cccc(-c2cc(NCc3ccc4c(c3)OCO4)nc(N)n2)c1` [Wnt agonist 1], for which the cell viability was 7.29%. Still for that read-out and setting: as for `CNC1CCC(N(Cc2cccc(-c3ccncc3)c2)C(=O)c2sc3ccccc3c2Cl)CC1` (stereo unspecified) [Smoothened Agonist (SAG) HCl], the figure is 36.6%. In the case of `NCCCCCNCC12CC3CC(CC(C3)C1)C2` [IEM 1754 dihydrobroMide], the cell viability was determined as 103%. Turning to `NC(=S)c1ccncc1` [Thioisonicotinamide], the cell viability came to 103%. The same measure, in the same setting: for `C[C@@]1(F)[C@H](O)[C@@H](CO)O[C@H]1n1ccc(=O)[nH]c1=O` [2'-deoxy-2'-fluoro-2'-C-methyluridine] the value was 87.2%; for `Nc1cccc2c1CN(C1CCC(=O)NC1=O)C2=O` (stereo unspecified) [Lenalidomide (CC-5013)], 91.3%; for `Cc1ccccc1N1C(=O)c2cc(S(N)(=O)=O)c(Cl)cc2NC1C` (stereo unspecified) [Metolazone (Zaroxolyn)], 99.5%.
